Pf apPOL block – Pf-apPOL DNA polymerase inhibition | Recombinant Pf-apPOL, molecular beacon fluorescence, 1.5 h | inhibition, % at 10 µM | 210,000 compounds, 0.25% hits | AID 1794808
mHTT CaM bind – disrupts binding of mutant huntingtin to calmodulin. AlphaScreen His-mHTT/GST-CaM binding, luminescence. inhibition, % at 15 µM. 190,000 compounds, 3.6% hits. AID 1671202
Target sequence (P42858 whole entry, looked up, change not shown): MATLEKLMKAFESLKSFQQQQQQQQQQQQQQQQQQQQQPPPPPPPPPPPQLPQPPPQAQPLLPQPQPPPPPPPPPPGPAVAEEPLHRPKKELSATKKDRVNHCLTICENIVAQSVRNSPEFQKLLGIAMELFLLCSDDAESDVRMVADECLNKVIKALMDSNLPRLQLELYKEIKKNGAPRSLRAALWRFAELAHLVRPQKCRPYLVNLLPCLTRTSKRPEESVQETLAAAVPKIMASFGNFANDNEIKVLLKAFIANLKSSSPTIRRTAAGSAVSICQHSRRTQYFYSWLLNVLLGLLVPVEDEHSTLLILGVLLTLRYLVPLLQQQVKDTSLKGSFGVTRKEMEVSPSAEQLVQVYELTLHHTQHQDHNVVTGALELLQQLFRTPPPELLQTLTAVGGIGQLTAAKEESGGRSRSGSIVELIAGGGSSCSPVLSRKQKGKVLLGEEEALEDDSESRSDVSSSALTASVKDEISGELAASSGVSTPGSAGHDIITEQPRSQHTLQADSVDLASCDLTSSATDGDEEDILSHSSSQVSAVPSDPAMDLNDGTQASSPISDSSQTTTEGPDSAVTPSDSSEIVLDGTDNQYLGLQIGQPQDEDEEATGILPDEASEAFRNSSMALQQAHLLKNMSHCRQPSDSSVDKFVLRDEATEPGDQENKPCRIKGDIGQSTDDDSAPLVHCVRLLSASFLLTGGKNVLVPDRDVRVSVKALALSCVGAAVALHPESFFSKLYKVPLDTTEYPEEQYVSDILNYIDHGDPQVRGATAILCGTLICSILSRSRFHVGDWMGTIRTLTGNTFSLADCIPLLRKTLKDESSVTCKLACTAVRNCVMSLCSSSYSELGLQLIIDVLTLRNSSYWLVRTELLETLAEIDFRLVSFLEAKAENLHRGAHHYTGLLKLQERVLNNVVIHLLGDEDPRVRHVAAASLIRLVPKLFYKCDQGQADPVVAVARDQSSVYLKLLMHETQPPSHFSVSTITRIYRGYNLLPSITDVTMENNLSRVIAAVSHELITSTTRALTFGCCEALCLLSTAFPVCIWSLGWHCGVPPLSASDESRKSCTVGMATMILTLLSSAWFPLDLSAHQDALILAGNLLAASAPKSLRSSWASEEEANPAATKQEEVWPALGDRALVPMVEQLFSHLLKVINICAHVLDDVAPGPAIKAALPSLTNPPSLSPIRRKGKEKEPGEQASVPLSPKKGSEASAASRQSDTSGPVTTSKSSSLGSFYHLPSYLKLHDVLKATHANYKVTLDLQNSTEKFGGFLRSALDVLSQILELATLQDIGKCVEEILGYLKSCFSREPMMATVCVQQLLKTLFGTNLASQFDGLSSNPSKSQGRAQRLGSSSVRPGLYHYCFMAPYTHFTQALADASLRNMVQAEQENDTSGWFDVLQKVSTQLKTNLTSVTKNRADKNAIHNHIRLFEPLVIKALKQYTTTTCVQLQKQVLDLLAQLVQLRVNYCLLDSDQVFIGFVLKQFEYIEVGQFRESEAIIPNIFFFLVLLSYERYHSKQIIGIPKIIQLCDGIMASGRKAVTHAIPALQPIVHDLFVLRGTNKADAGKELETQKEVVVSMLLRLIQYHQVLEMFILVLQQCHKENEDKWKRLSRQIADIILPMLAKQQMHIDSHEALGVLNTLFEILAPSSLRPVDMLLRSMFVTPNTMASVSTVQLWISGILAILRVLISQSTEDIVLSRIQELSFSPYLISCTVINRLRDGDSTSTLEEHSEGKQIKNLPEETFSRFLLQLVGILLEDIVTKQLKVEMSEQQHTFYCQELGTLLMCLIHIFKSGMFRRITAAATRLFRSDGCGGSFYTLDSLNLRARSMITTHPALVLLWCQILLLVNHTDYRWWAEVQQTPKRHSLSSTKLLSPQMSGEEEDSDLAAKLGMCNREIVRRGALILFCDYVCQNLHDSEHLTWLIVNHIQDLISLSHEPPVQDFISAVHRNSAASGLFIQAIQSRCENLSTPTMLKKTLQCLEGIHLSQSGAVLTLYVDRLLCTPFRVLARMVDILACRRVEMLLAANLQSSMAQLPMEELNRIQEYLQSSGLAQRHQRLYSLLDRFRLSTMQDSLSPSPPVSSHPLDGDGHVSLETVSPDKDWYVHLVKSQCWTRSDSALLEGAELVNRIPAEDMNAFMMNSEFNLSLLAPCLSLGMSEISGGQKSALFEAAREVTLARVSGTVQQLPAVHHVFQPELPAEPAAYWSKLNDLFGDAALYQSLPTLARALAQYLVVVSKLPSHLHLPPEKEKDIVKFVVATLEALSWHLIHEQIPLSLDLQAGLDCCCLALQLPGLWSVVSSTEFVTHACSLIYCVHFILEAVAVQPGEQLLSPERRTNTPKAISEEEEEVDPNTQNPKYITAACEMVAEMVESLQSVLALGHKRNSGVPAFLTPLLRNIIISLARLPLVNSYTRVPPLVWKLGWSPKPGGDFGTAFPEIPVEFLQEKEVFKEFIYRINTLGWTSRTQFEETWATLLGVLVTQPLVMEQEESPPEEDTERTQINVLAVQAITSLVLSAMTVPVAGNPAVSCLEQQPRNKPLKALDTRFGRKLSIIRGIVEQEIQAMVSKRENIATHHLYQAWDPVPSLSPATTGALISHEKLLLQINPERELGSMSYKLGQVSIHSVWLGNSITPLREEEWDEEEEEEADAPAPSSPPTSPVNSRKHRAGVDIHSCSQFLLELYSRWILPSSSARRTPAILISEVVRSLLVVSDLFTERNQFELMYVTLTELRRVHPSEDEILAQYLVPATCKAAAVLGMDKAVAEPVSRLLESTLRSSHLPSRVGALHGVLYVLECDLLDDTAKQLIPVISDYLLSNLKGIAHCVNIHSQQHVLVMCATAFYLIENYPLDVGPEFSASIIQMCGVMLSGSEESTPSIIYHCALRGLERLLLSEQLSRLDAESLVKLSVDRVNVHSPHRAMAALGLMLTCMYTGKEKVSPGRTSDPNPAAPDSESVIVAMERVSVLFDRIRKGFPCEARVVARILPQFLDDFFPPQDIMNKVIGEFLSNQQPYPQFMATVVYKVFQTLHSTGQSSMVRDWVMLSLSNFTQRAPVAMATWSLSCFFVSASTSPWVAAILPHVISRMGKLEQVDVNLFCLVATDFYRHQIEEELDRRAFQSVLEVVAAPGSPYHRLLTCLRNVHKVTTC
Of the large screens only hits and unclear results are named; the others gave an inactive call. Only some compounds are listed: those with a hit (about 3.5% of all), similar ones and a draw of the others. No stated cut-off is given here; in the data, active means inhibition above about 50%; inactive means the rest.

O=C(Nc1c(Cc2ccccc2)nc2ccccn12)C(Cl)Cl	none
Cc1ccc(S(=O)(=O)N2CCCCC2CCNC(=O)c2cccn(C)c2=O)cc1 (stereo unspecified)	none
Cc1ccc2[nH]cc(CCN3CC(C(=O)Nc4ccc(Cl)cc4)CC3=O)c2c1 (stereo unspecified)	none
C[C@@]12CCC=C[C@H]1[C@H](c1cccc([N+](=O)[O-])c1)N(Cc1ccccc1)C2=O	none
CCCC(=O)Nc1nc2n(n1)C(c1ccccc1)C=C(c1ccccc1)N2 (stereo unspecified)	none
Cc1ccc(OCC(=O)Nc2nnc(C3CC(=O)N(c4ccccc4)C3)o2)cc1 (stereo unspecified)	none
NC(=S)NN=Cc1ccccc1O	mHTT CaM bind 85
Cc1ccc(C)c(S(=O)(=O)N2CCN(C)CC2)c1	none
O=C1ON=C(c2ccccc2)/C1=C/c1cccs1	none
CCN1CCn2cc(C(=O)N3CCN(c4ccc(Cl)cc4)CC3)nc2C1	none
Cc1c(C)c2cc3c(-c4ccccc4)coc3cc2oc1=O	Pf apPOL block 60.0
Cc1ccc2c(c1)/C(=C/c1ccccc1Cl)C(=O)N2	none
Cn1nc(C(=O)Nc2cccc(Br)c2)cc1C(=O)O	none
O=[N+]([O-])c1ccc2nc(/C=C/c3ccco3)[nH]c2c1	mHTT CaM bind 59.0
O=C1c2ccccc2C(=O)N1CN1CCOCC1	none
CCCN1CCC(=O)N([C@H](CSc2ccc(C)cc2)c2ccccc2)CC1	none
COc1ccc(OC)c(C2C3=C(Nc4c2c(=O)n(C)c(=O)n4C)c2ccccc2C3=O)c1 (stereo unspecified)	none
COc1ccc(-c2cn3c(n2)N(C(=O)Cc2ccsc2)CCC3)cc1	none
O=C(Nc1cccc(F)c1)C1CCC(CNS(=O)(=O)c2ccc(Br)s2)CC1 (stereo unspecified)	none
O=C(Nc1ccccc1C(=O)NCc1ccccc1)c1ccc(F)cc1	none
COc1ccc(NC(=O)Cn2c(-c3nonc3N)nc3ccccc32)cc1OC	none
O=C1N=c2ccc(Br)cc2=C1c1sc(=O)n(-c2ccccc2)c1O	none
COc1ccc(C(C)NC(=O)C2CCN(c3cncnc3N3CCCCC3)CC2)cc1 (stereo unspecified)	none
Cn1cccc1CN1CCc2nc(N3CCCCC3)nc(Oc3ccccc3)c2C1	mHTT CaM bind 71.0
O=C1C(=O)N(Cc2cccc(C(F)(F)F)c2)c2ccccc21	none
O=C(c1cnccn1)N1CCC(c2nncn2Cc2ccccc2)CC1	none
Cc1ccnc(N2CCC(C(=O)NCc3ccc(OC(C)C)cc3)CC2)n1	none
CC1(C)CC(CCNCc2cccnc2)(c2cccc(C(F)(F)F)c2)CCO1 (stereo unspecified)	none
Cc1sc(-c2cccnc2)nc1-c1c[nH]c2ccccc12	none
CCCOc1ccc(C(Nc2ccccn2)c2ccc3cccnc3c2O)cc1 (stereo unspecified)	mHTT CaM bind 97
COc1cccc(C2=NC(C(C)C)NC(c3cc(Br)ccc3O)C2)c1 (stereo unspecified)	mHTT CaM bind 81
CC1CC2=C(OC(N)=C(C#N)C2c2cccs2)/C(=C/c2cccs2)C1 (stereo unspecified)	none (no result: Pf apPOL block)
CCOC(=O)N1CCN(C(C)=C2C(=O)c3ccccc3C2=O)CC1	none
CC12C=CC(O1)C1C(=O)N(c3ccccc3[N+](=O)[O-])C(=O)C12 (stereo unspecified)	none
CCN1CCCC1CNC(=O)CCNC(=O)Cn1ccc2ccccc2c1=O (stereo unspecified)	none
Cc1ccc(C(=O)Sc2nc(C)cc(C)n2)cc1	mHTT CaM bind 71
COc1cc(O)c(C(CCN2CCCCC2)c2ccc3c(c2)OCO3)c(OC)c1 (stereo unspecified)	none
Cc1cc(S(=O)(=O)N=C2C=CC(=O)c3ccccc32)ccc1Cl	mHTT CaM bind 90
O=C(NCCNc1ccc(Nc2ccccn2)nn1)c1ncccn1	mHTT CaM bind 100
CCc1cccc2c3c([nH]c12)CCC(NC(=O)CC1C=CCC1)C3 (stereo unspecified)	mHTT CaM bind 56.6
Cc1c(C(=O)Nc2ccc3c(c2)OCO3)sc2ncn(Cc3ccccc3F)c(=O)c12	none
O=c1c(-c2ccc(F)cc2)c(C(F)(F)F)oc2c(CNCCO)c(O)ccc12	none
CN(C)c1ccc(CNC(=O)CCC(=O)N2CCCn3nc(-c4cccn4C)cc32)cc1	mHTT CaM bind 74
Cn1c(CS(=O)(=O)c2ccc(Cl)cc2)c(C#N)c2ccccc21	none
Cc1nc(-c2cnccn2)nc2c1CCC(=O)N2Cc1ccncc1	Pf apPOL block 59, mHTT CaM bind 60
CC1C[N+](C)(CC(O)COc2ccc(C34CC5CC(CC(C5)C3)C4)cc2)CC(C)O1 (stereo unspecified)	mHTT CaM bind 51
CC(C)N1CCC2(CC1)N=C(c1ccccc1O)CC(c1ccccc1O)N2 (stereo unspecified)	none
Cc1ccc(C(Nc2ccccn2)c2ccc3cccnc3c2O)cc1 (stereo unspecified)	mHTT CaM bind 99
Cc1sc2ccn(Cc3ccc(F)cc3)c(=O)c2c1C(=O)N1CCC(C)CC1	mHTT CaM bind 80
CCC(C)NC(=O)CSc1nc2ccsc2c(=O)n1-c1ccc(Br)cc1 (stereo unspecified)	none
CCc1[nH]nc(-c2ccc(F)c(F)c2)c1NC(=O)COC	mHTT CaM bind 96.7
CCOC(=O)c1cc(-c2ccnn2S(=O)(=O)c2cccc(C(F)(F)F)c2)on1	Pf apPOL block 81.9 (no result: mHTT CaM bind)
O=C1CC(N2CCCC2)C(=O)N1c1cccc(Cl)c1 (stereo unspecified)	none
C=CCNC(=O)COc1ccc(Br)cc1C	none
CC(C)(C)NC(=O)c1cc(NC(=O)Cc2ccccc2)cc(NC(=O)Cc2ccccc2)c1	none
COc1ccc(C2CC(=O)Oc3c(C(CCN4CCCC(C)C4)c4cc(OC)c(OC)c(OC)c4)c(OC)cc(OC)c32)cc1 (stereo unspecified)	mHTT CaM bind 61
N#Cc1c(-c2ccc(Nc3ccccc3)cc2)nn(-c2ccccc2)c1N	mHTT CaM bind 53
COc1ccc(Nc2nc(Nc3ccc(O)cc3)nc(C)c2[N+](=O)[O-])cc1	mHTT CaM bind 78
CCOc1ccc(-n2ccnc2SCC(=O)Nc2cccc(C(F)(F)F)c2)cc1	none
CCOC(=O)N1CCC2(CC1)N=C(c1cc(Cl)ccc1O)CC(c1ccccc1)N2 (stereo unspecified)	none
COc1cccc(C(=O)N2CCCC3(C2)Nc2ccccc2NC3=NC2CCCC2)c1OC (stereo unspecified)	none
CCOc1cccc2sc(NC(=O)c3cccc(OC)c3)nc12	none
O=c1nc(NC2CCCCCCCCCCC2)cn[nH]1	none (no result: Pf apPOL block)
CC1(C)CCN2CCC(C)(C)c3c(O)ccc1c32	mHTT CaM bind 70.6
CSc1ccccc1NC(=O)C(=O)NCC1(O)CCc2ccccc21 (stereo unspecified)	none
O=C(Cc1c([N+](=O)[O-])cc([N+](=O)[O-])cc1S(=O)Cc1ccccc1)Nc1ccccc1 (stereo unspecified)	mHTT CaM bind 84
COc1ccc(C2NC(=O)NC(C)=C2C(=O)Nc2ccc(C)c(Cl)c2)cc1OC (stereo unspecified)	mHTT CaM bind 54.0
COc1ccc(Nc2nc(-c3cccnc3)nc3ccccc23)cc1	mHTT CaM bind 54
CC(C)c1cc(C2CCCN2Cc2cn[nH]c2-c2ccc(F)cc2)on1 (stereo unspecified)	none
CCc1onc(C)c1C1CCCN1C(=O)c1ccco1 (stereo unspecified)	none
O=C(Nc1ccc2c(c1)OCO2)C1CCCN(c2ccc(-c3ccc(F)cc3)nn2)C1 (stereo unspecified)	none

Screening results: PubChem BioAssay, University of Kansas High Throughput Screening Laboratory
